Data reported in PubChem BioAssay (NCATS).
Where “and” joins values, the source holds several entries; their conditions need not be identical. Equal entries are not always repeated. Inconclusive results are not listed. More than one record can exist for a structure, and the calls need not agree. Calls of active or inactive are those of the source. Calls come from the whole dose curve; as a rule, active = well fitted curve in the direction sought with a large enough effect; inconclusive = small, poorly fitted or top-dose-only effect, or another doubt; inactive = no such curve, though single readings can be large; an effect the other way counts as inactive or inconclusive.

target: Cytochrome P450 3A4 (Homo sapiens) (UniProt P08684); test: qHTS Assay for Inhibitors and Substrates of Cytochrome P450 3A4 (AID 884); settings: recombinant CYP3A4, Luciferin-PPXE luminescence; series mostly up to 57.1 µM; activity change, negative = inhibition: at the top concentration; note: nearly all actives have a fitted effect of over 50% in size; note: potency is the fitted concentration of half-maximal effect; for activity change, negative = inhibition: % is set by controls: 0 for no effect and ±100 for the full control effect
Sequence (P08684 whole entry, looked up): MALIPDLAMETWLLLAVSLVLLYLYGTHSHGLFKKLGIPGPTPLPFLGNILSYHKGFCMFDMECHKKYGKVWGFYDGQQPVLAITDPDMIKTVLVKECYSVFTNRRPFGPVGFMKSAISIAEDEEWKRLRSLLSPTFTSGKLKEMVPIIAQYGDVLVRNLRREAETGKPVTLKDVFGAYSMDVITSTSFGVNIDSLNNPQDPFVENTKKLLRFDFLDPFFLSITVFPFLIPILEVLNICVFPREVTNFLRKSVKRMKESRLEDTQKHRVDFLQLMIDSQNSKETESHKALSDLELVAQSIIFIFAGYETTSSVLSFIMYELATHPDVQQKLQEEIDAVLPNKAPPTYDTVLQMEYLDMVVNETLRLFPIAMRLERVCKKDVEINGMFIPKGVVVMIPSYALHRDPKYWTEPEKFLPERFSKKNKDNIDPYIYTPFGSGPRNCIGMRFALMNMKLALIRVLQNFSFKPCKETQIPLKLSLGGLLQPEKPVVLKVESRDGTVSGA
Method in brief: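 Luminescent readout of luciferin produced by CYP3A4 (20 nM) dealkylation of Luciferin-PPXE, 25 uM (its KM). NADPH-driven reaction ran 60 min at RT after 10 min compound preincubation; data scaled to 57 uM ketoconazole as 100% inhibition.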

| Compound | activity change, negative = inhibition | Potency |
| --- | --- | --- |
| Cc1nc(N=Nc2cc(S(=O)(=O)O)c3cc([N+](=O)[O-])cc(S(=O)(=O)O)c3c2)c(COP(=O)(O)O)c(C=O)c1O | -28.2% (inactive) |  |
| O=C(O)c1ccccc1Nc1cccc(OCc2ccc3ccccc3n2)c1 |  | 1.58 µM (active) |
| O=C(O)c1cc2cc(F)ccc2[nH]1 | 4.94% (inactive) |  |
| O=S(=O)(c1cccc2c(Cl)cccc12)N1CCCNCC1 |  | 5.01 µM (active) and 3.98 µM (active) |
| CCCc1c(-c2ccc(O)cc2)nn(-c2ccc(O)cc2)c1-c1ccc(O)cc1 |  | 2.51 µM (active) |
| CCCCCCN(CCCCCC)C(=O)Cc1c(-c2ccc(F)cc2)[nH]c2ccccc12 |  | 2.51 µM (active) |
| O=c1onc2cnc3ccccc3n12 |  | 10 µM (active) |
| C[C@H](NC(=O)/C(C#N)=C/c1ccc(O)c(O)c1)c1ccccc1 |  | 3.16 µM (active) |
| CNc1cc(NS(=O)(=O)c2ccc(N)cc2)nc(NC)n1 |  | 0.794 µM (active) |
| CCCn1c(=O)c2[nH]c(C3CCCC3)nc2n(CCC)c1=O | -5.39% (inactive) |  |
| O=C(O)c1cccnc1C(=O)O | 21.1% (inactive) |  |
| NC(N)=NC(N)=Nc1ccccc1 | -1.61% (inactive) |  |
| NC/C=C\C(=O)O | 8.87% (inactive) |  |
| NC(N)=NC(N)=Nc1cccc(Cl)c1 | 33.6% (inactive) |  |
| CCN(CC)CCOC(=O)c1cc(Cl)c(N)cc1OC | -24% (inactive) |  |
| CN[C@H](CC(=O)O)C(=O)O | -6.41% (inactive) |  |
| COc1ccc(NC(=O)c2ccc(-c3ccc(-c4noc(C)n4)cc3C)cc2)cc1N1CCN(C)CC1 | 0.168% (inactive) |  |
| CCCCCCCC/C=C\CCCCCCCC(=O)NCCc1ccc(O)c(O)c1 |  | 3.16 µM (active) |

target: Cytochrome P450 3A4 (Homo sapiens) (UniProt P08684); test: qHTS Assay for Activators of Cytochrome P450 3A4 (AID 885); settings: recombinant CYP3A4, Luciferin-PPXE luminescence, 60 min; series mostly up to 57.1 µM; activity change, positive = activation: at the top concentration; note: nearly all actives have a fitted effect of over 65% in size
Method in brief: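 Activators are scored by enhanced luminescence from CYP3A4 conversion of luciferin-PPXE (25uM, equal to KM) to luciferin, after 60 min at RT with an NADPH-regenerating system.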

| Compound | activity change, positive = activation |
| --- | --- |
| O=[N+]([O-])c1cccc2c(Br)[nH]nc12 | -63% (inactive) |
| O=C(O)c1ccccc1Nc1cccc(OCc2ccc3ccccc3n2)c1 | -90.4% (inactive) |
| Oc1ccc(Cn2cc[nH]c2=S)cc1 | -35.5% (inactive) |
| O=c1[nH]ccc2c(O)cccc12 | -30.4% (inactive) |
| O=c1onc2cnc3ccccc3n12 | -81.1% (inactive) |
| C[C@H](NC(=O)/C(C#N)=C/c1ccc(O)c(O)c1)c1ccccc1 | -84.2% (inactive) |
| CNc1cc(NS(=O)(=O)c2ccc(N)cc2)nc(NC)n1 | -83.8% (inactive) |
| NC(N)=NC(N)=Nc1cccc(Cl)c1 | -38.1% (inactive) |
| CCN(CC)CCOC(=O)c1cc(Cl)c(N)cc1OC | -30.1% (inactive) |
| CCn1c(=O)[nH]c2cc(Cl)c(Cl)cc21 | -61.4% (inactive) |
| CC(=O)NNC(=O)N1Cc2ccccc2Oc2ccc(Cl)cc21 | -43.8% (inactive) |

target: Cytochrome P450 2D6 (Homo sapiens) (UniProt P10635); test: qHTS Assay for Inhibitors and Substrates of Cytochrome P450 2D6 (AID 891); settings: recombinant CYP2D6, luciferin-ME EGE luminescence; series mostly up to 57.1 µM; activity change, negative = inhibition: at the top concentration; note: nearly all actives have a fitted effect of over 60% in size; note: potency is the fitted concentration of half-maximal effect;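 for activity change, negative = inhibition: luciferin methyl ether substrate demethylated by CYP2D6 with NADPH regeneration; % is set by controls: 0 for no effect and ±100 for the full control effect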
Sequence (P10635 whole entry, looked up): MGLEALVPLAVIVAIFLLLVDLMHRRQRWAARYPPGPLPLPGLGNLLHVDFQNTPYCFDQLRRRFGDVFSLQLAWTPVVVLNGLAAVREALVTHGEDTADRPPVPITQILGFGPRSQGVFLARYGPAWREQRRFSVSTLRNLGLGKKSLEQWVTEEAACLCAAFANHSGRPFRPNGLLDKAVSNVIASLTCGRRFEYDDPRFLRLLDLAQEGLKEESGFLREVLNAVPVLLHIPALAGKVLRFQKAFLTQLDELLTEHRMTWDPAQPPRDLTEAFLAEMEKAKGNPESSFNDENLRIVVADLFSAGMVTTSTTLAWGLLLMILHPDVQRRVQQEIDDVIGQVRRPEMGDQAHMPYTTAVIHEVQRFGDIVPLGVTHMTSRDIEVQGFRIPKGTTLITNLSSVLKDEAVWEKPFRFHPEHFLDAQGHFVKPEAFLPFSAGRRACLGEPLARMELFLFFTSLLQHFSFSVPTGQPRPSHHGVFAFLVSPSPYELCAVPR
Method in brief: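 Luminescent read-out of luciferin formed by 5 nM human CYP2D6 demethylating 30 uM Luciferin-ME EGE (Km level) over 60 min at room temperature after NADPH regeneration addition. Data normalized to full inhibition by 1.43 uM quinidine.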

| Compound | activity change, negative = inhibition | Potency |
| --- | --- | --- |
| Cc1nc(N=Nc2cc(S(=O)(=O)O)c3cc([N+](=O)[O-])cc(S(=O)(=O)O)c3c2)c(COP(=O)(O)O)c(C=O)c1O | -14.5% (inactive) |  |
| O=C(O)c1ccccc1Nc1cccc(OCc2ccc3ccccc3n2)c1 |  | inactive and 7.94 µM (active) |
| O=C(O)c1cc2cc(F)ccc2[nH]1 | 11.1% (inactive) |  |
| CCCc1c(-c2ccc(O)cc2)nn(-c2ccc(O)cc2)c1-c1ccc(O)cc1 |  | 39.8 µM (active) |
| CCCCCCN(CCCCCC)C(=O)Cc1c(-c2ccc(F)cc2)[nH]c2ccccc12 | -1.8% (inactive) |  |
| O=c1onc2cnc3ccccc3n12 | -2.38% (inactive) |  |
| C[C@H](NC(=O)/C(C#N)=C/c1ccc(O)c(O)c1)c1ccccc1 |  | inactive |
| N[C@H](C(=O)O)c1cc(O)cc(O)c1 | -5.35% (inactive) |  |
| CC[C@H](NC(=O)c1c(C)c(-c2ccccc2)nc2ccccc12)c1ccccc1 | -10.1% (inactive) |  |
| NCCS(=O)O | -1.26% (inactive) |  |
| CCCn1c(=O)c2[nH]c(C3CCCC3)nc2n(CCC)c1=O | -3.54% (inactive) |  |
| Cn1cc(C(=O)OCC2CCN(CCNS(C)(=O)=O)CC2)c2ccccc21 | -12.7% (inactive) |  |
| O=[N+]([O-])c1cccc2cn[nH]c12 | 3.66% (inactive) |  |
| O=C(O)c1cccnc1C(=O)O | 2.35% (inactive) |  |
| NC(N)=NC(N)=Nc1ccccc1 | -1.79% (inactive) |  |
| CNC(=O)c1cc2c(cn1)[nH]c1ccccc12 | 1.25% (inactive) |  |
| NC/C=C\C(=O)O | 4.92% (inactive) |  |
| CN[C@H](CC(=O)O)C(=O)O | 3.8% (inactive) |  |
| CCn1c(=O)[nH]c2cc(Cl)c(Cl)cc21 | 2.26% (inactive) |  |
| CC(=O)NNC(=O)N1Cc2ccccc2Oc2ccc(Cl)cc21 |  | 6.31 µM (active) |
| COCc1nc2c([nH]1)c(=O)n(C)c(=O)n2CC(C)C | 1.02% (inactive) |  |
